Bioassay records (PubChem)
This is a sample that favours compounds with a hit; in the whole collection about 0.5% have one here.
cardiac RTF act: increases calcium sensitivity of human cardiac regulated thin filaments; P19429+P45379; IANBD-labeled TnC RTF fluorescence at EC20 calcium; 0% EC20 calcium, 100% full calcium; activation, % at 7.2 µM; hit rate 0.24% among 340,000; AID 493008;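 active = activation above the mean over all tested compounds plus 3 SD, cut at about 30% in these data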;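 also: rise in fluorescence read as greater calcium sensitivity of cardiac thin filaments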
RTF Ca sens inh: cardiac RTF calcium desensitization; AID 493244; IANBD-labeled cardiac RTF, Ca2+ fluorescence; inhibition, % at 7.15 µM; hit rate 0.12% among 340,000;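 active = inhibition above the mean inhibition of all tested compounds plus 3 SD, cut at about 17% in these data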;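 also: assay run at fixed EC70 calcium of 1.6 mM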
Keap1-Nrf2 PPI: Keap1-Nrf2 (human) interaction inhibition. Q14145. Keap1 Kelch-Nrf2 peptide fluorescence polarization, 1536-well. hit rate 0.15% among 340,000. inhibition, % at 9.4 µM; in the data active = inhibition above about 12%;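 also: human Keap1 Kelch domain with fluorescein labeled Nrf2 9mer peptide probe; 0% = neutral control wells and 100% = peptide positive control; higher means more block of Keap1 binding to Nrf2 peptide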
Target sequence (Q14145 whole entry, looked up, the tested form may be a part): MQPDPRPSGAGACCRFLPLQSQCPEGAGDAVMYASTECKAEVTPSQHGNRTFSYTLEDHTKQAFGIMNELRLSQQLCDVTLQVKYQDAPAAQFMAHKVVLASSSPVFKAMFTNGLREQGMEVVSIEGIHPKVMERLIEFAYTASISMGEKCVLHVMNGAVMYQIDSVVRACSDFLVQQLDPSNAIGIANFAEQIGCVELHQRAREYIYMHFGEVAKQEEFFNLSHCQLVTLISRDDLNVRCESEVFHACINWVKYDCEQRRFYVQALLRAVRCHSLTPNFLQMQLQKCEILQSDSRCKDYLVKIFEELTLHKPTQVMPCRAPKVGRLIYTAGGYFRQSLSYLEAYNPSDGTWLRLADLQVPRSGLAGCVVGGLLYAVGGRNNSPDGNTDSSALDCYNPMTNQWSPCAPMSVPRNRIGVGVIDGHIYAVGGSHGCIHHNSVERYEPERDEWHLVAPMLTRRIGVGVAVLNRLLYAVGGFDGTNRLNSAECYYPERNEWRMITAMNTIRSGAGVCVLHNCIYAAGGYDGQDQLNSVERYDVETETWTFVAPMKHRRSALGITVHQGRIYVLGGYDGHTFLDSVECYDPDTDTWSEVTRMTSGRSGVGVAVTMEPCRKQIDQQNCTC
LANA DNA inh: inhibitors of KSHV LANA C-terminal domain DNA binding; MBP-C-LANA/FAM-LBS DNA binding, fluorescence polarization; inhibition, % at 9 µM; hit rate 0.078% among 340,000; AID 504423;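 active = highest replicate inhibition at or above 60% at 9 µM, even if other replicates fall short; inactive = all replicates below 60% inhibition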;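 also: 0% = neutral control wells and 100% = 4 µM acridine orange control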
Keap1 Kelch bind: binds and thermally shifts human Keap1 Kelch domain. Keap1 Kelch thermal shift, delta Tm; active compounds read high. hit rate 8% among 400. shares compounds with Keap1-Nrf2 PPI. AID 651823. max delta Tm, degrees C; in the data active = max delta Tm above about 0.48 degrees C
Sypro dye melt: dye artifact in Keap1 thermal shift counter-screen; shares compounds with Keap1-Nrf2 PPI; Sypro Orange dye-only thermal melt, no protein, delta Tm; top dose 26 µM; delta Tm, degrees C (concentration not given with the values); 140 tested, under 10 active; AID 651858;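 active = at highest dose tested, delta Tm positive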
* hit, by the source's call; i = inactive; u = inconclusive; x = no result shown; + = active, no number.

SMILES	cardiac RTF act	RTF Ca sens inh	Keap1-Nrf2 PPI	LANA DNA inh	Keap1 Kelch bind	others
O=C(c1cc(-c2ccncc2)nc2ccccc12)N1CCN(c2ccc(N3CCOCC3)nn2)CC1	-4	-9	0	-1	x
COc1ccc(CCc2nnc(CCC(=O)NCc3ccc4ncccc4c3)o2)cc1	1	-7	2	0	x
CCN1CC=C2C(C1)C(c1ccc(Cl)s1)C(C#N)=C(N)C2(C#N)C#N (stereo unspecified)	30*	-27	21*	36	-0.04
Cc1cc([N+](=O)[O-])cc2c1NC(=O)C2(O)N1CCCC(C)C1 (stereo unspecified)	-7	-10	-2	-1	x
CC1(C)CC(NCCN2CCN(C3=CC(=C(C#N)C#N)CC(C)(C)C3)CC2)=CC(=C(C#N)C#N)C1	9	-8	-5	3	x
O=C(Nc1ccc(Cl)cn1)c1cccc2ccccc12	-1	1	-1	-1	x
O=C(O)c1cc(N2C(=O)C=CC2=O)cc(N2C(=O)C=CC2=O)c1	3	13	33*	98*	0.27	Sypro dye melt=-27
Cc1cccn2c(=O)c3cc(C#N)c(=NC(=O)c4ccccc4)n(Cc4ccco4)c3nc12	3	-5	-4	-3	x
N#C/C(=C\c1ccc(O)cc1)c1nc2ccccc2o1	0	-2	u	-3	x
O=S(=O)([N-]c1nc2ccccc2nc1-[n+]1ccc(-c2ccncc2)cc1)c1ccccc1	51*	-39	17*	5	0	Sypro dye melt=-27
COc1ccc(NS(=O)(=O)c2ccc(F)c(Cl)c2)cn1	8	-14	21*	32	-0.07
O=C1C=CC(=O)c2c(O)c(N3CCN(CCO)CC3)c(Cl)c(O)c21	-6	1	39*	4	-0.07	Sypro dye melt=-22
CCn1c(=O)c(C(=O)CN2c3ccccc3CC2C)c(N)n(Cc2ccccc2)c1=O (stereo unspecified)	-1	-4	8	-2	x
CC(=O)N1CCN(S(=O)(=O)c2cccc(C(=O)NNC(=O)c3ccc(Br)cc3)c2)CC1	44*	-117	48*	27	0	Sypro dye melt=-23
CC1(C)CC(=O)C2=C(C1)OC1=C(C2)C(=O)CC(C)(C)C1	-4	-4	21*	2	-0.1
Cc1snc(S(=O)(=O)/C(C#N)=N/Nc2cccc(C(F)(F)F)c2)c1C#N	-14	0	12*	-2	0.19
CCOc1ccc(NS(=O)(=O)c2ccc(NS(=O)(=O)c3ccccc3)cc2)cc1	-2	-7	6	1	x
COc1ccc2cc(/C=C3\SC(=S)NC3=O)c(N3CCOCC3)nc2c1	-1	-5	-7	2	x
COC(=O)c1ccccc1-c1ccc(/C=N/NC(=O)c2cc3ccccc3o2)o1	-6	7	-5	2	x
COC(=O)C1=CO[C@@H](C)[C@H]2CN3CCc4c([nH]c5ccccc45)[C@@H]3C[C@H]12	-1	12	-2	2	x
COc1ccccc1N(C)S(=O)(=O)c1ccc(C(=O)NCc2ccccc2CN2CCCC2)cc1	3	-10	47*	30	-0.19
COC(=O)c1ccc(OC(=O)CN2C(=O)c3ccccc3C2=O)cc1	-2	-6	57*	25	-0.1
Cc1cc[n+](-c2[nH]c(=O)sc2/C=N/NC([S-])=Nc2ccccc2)cc1C	51*	-66	32*	48	0.02
CC(C)(C)c1cc[n+](-c2[nH]c(=O)sc2/C=N/NC([S-])=Nc2ccccc2)cc1	81*	-127	31*	51	-0.09	Sypro dye melt=-23
COC(=O)c1cccc(NC(=O)NC(=O)c2ccc(Cl)cc2)c1	x	x	44*	27	-0.01
SMILES	cardiac RTF act	RTF Ca sens inh	Keap1-Nrf2 PPI	LANA DNA inh	Keap1 Kelch bind	others
C=CCn1c(=O)/c(=C/c2ccsc2)s/c1=C(\C#N)C(=O)NCCN1CCOCC1	2	-5	13*	-3	-0.15
COc1ccccc1CNC(=O)c1ccc(S(=O)(=O)N(C)c2ccccc2)cc1	-5	-1	-2	0	x
CC(C)NS(=O)(=O)c1ccc(OCC(=O)Nc2ccc(F)cc2F)cc1	1	-8	1	-1	x
Oc1[nH]c2ccccc2c1N=Nc1ccccc1	17	-18	20*	3	-0.03
CCOC(=O)C(C)(C)N(Cc1ccccc1C)S(=O)(=O)c1ccc(Cl)c([N+](=O)[O-])c1	-7	5	27*	0	-0.13	Sypro dye melt=-27
COc1cc(S(=O)(=O)N2CCCCC2)ccc1NC(=O)c1ccccc1Cl	9	-1	-2	0	x
COCCCn1c(=NC(=O)c2ccccc2)c(C#N)cc2c(=O)n3cccc(C)c3nc21	11	-19	14*	5	0.04
Oc1ccc2nnc3c(Br)cnn3c2c1	84*	-116	37*	67*	-0.17
COc1ccc(C(CNC(=O)C(C)(C)Oc2ccc(Cl)cc2)N2CCOCC2)cc1 (stereo unspecified)	-6	1	-1	0	x
Cc1cccc(C(=O)N/N=C/c2cc(Br)c(Br)o2)c1	-3	-5	2	0	x
CSc1nsc2nc(=O)c(/C=C3\C=Nc4ccccc43)c(N)n12	2	3	14*	24	0.74*
CC1CCCCN1CCNC(=O)c1ccc2c(c1)N(Cc1ccccc1)C(=O)c1ccccc1S2(=O)=O (stereo unspecified)	0	-2	-7	0	x
O=C(Cc1ccc(S(=O)(=O)N2CCCC2)s1)Nc1nc2c(s1)CCCC2	5	-14	13*	10	-0.08	Sypro dye melt=-29
O=C(NNS(=O)(=O)c1ccc(F)cc1)c1ccc(S(=O)(=O)N2CCCCC2)cc1	5	-23	-4	0	x
COc1cccc(OC)c1C(=O)Nc1cccc2c1CCCC2	-6	-5	-2	0	x
COc1cccc(NCc2cc(=O)oc3cc(C)c(C(C)C)cc23)c1	1	-7	1	0	x
O=C1C=CC(=O)c2c(O)c(N3CCN(CCOCCO)CC3)c(Br)c(O)c21	-1	5	25*	10	0.08
O=C(C1=NN(c2ccccc2)C2C(=O)N(c3ccccc3)C(=O)C12)c1ccccc1 (stereo unspecified)	33*	-33	54*	14	-0.11	Sypro dye melt=-5.2
Cc1ccc(-n2nnnc2SCC(=O)c2c(N)n(C3CC3)c(=O)[nH]c2=O)cc1	9	-9	42*	22	-0.08
CC(NC(=O)CCn1ccc2cc(S(=O)(=O)N3CCCC3)ccc21)c1ccccc1 (stereo unspecified)	1	0	0	0	x
O=C(COC(=O)c1ccc([N+](=O)[O-])s1)Nc1cccc(S(=O)(=O)NC2=NCCCCC2)c1	-1	2	53*	6	-0.13
CCN(C(=O)CCS(=O)(=O)c1cccc2nonc12)c1ccc(C)c(C)c1	-4	-5	-1	1	x
COC(=O)c1cc(C)nc2c1c(C)nn2-c1ccccc1	-2	-4	44*	20	-0.15	Sypro dye melt=-28
Clc1ccc(Cc2ccccn2)cc1	3	-27	-4	1	x
Cn1nc(C(=O)OCC(=O)Nc2cccc(S(=O)(=O)N3CCCC3)c2)c2ccccc2c1=O	-1	-13	1	-1	x
COc1ccc(C(=O)NCc2nnc(SCC(=O)N3CCc4ccccc43)n2Cc2ccccc2)cc1	-2	-7	2	0	x
O=[N+]([O-])c1ccc(S(=O)(=O)c2ccccc2)nc1	-7	-7	13*	-1	-0.08
Cc1ccc([C@@H]2CC=C(C(=O)O)CN2S(=O)(=O)c2ccc(C)cc2)cc1	4	-13	3	-1	x
